According to PubChem BioAssay (NCI):
This is part of a sample that, as a whole, favours compounds with a hit. Of some 79,000 tested, about 15% had one in any assay. Unmarked numbers belong to inactive results. Calls of active or inactive are those of the source. Rule as the data show it: active = growth inhibition above about 70%; inactive = the rest.

Tests used:
[1] = NCI Yeast Anticancer Drug Screen. Data for the rad50 strain (AID 155);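 also: 0% = growth of vehicle-only cultures of the same strain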; settings: S. cerevisiae rad50 strain growth inhibition, hits give high values
Method in brief: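 DNA repair mutant yeast, compound exposure, growth read-out; inhibition is taken relative to vehicle.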

[2] = NCI Yeast Anticancer Drug Screen. Data for the mec2-1 strain (AID 157); settings: S. cerevisiae mec2-1 strain, hits give high values
Method in brief: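 Using mec2-1 yeast: add compound, measure growth, express inhibition versus vehicle-treated cultures.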

[3] = NCI Yeast Anticancer Drug Screen. Data for the sgs1 mgt1 strain (AID 161);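 also: 0% = growth of cultures given vehicle only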; settings: S. cerevisiae sgs1 mgt1 strain, hits give high values
Method in brief: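 Percent growth inhibition was derived by comparing compound-exposed mutant yeast with vehicle-exposed cultures. The strain carries alterations in DNA damage repair.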

[4] = NCI Yeast Anticancer Drug Screen. Data for the cln2 rad14 strain (AID 165);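 also: 0% = growth equal to vehicle treated cultures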; settings: S. cerevisiae cln2 rad14 strain, hits give high values
Method in brief: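 Yeast strain cln2 rad14, bearing defects in cell cycle control and DNA repair, serves as the test system; values reflect growth inhibition compared with vehicle.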

[5] = NCI Yeast Anticancer Drug Screen. Data for the bub3 strain (AID 167); settings: S. cerevisiae bub3 mutant strain, hits give high values
Method in brief: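 In this screen, a yeast mutant lacking normal mitotic checkpoint function is challenged with compound. Relative growth versus vehicle gives the inhibition value.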

[6] = NCI Yeast Anticancer Drug Screen. Data for the mlh1 rad18 strain (AID 175); settings: S. cerevisiae mlh1 rad18 strain growth inhibition, hits give high values
Method in brief: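 Steps: expose repair-defective yeast to compound; measure growth; express inhibition against vehicle-treated controls.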

[7] = at 5.0 µM (retest, dose inferred, filed as 0.5)
[8] = at 50.0 µM (retest, dose inferred, filed as 5.0)

Compound	growth inhibition [1, 7]	growth inhibition [1, 8]	growth inhibition ([1]; at 50.0 µM)	growth inhibition [2, 7]	growth inhibition [2, 8]	growth inhibition ([2]; at 50.0 µM)	growth inhibition [3, 7]	growth inhibition [3, 8]	growth inhibition ([3]; at 50.0 µM)	growth inhibition [4, 7]	growth inhibition [4, 8]	growth inhibition ([4]; at 50.0 µM)	growth inhibition [5, 7]	growth inhibition [5, 8]	growth inhibition ([5]; at 50.0 µM)	growth inhibition [6, 7]	growth inhibition [6, 8]	growth inhibition ([6]; at 50.0 µM)
[N-]=[N+]=NC1(N=[N+]=[N-])C(=O)NN=C(c2ccccc2)C1=O (centres undefined)	-12%	87% (active)	84% (active)	15%	91% (active)	91.2% (active)	4%	83% (active)	88% (active)	23%	87% (active)	86.8% (active)	-3%	97% (active)	89.7% (active)	31%	97% (active)	79.7% (active)
O=C1CC2CCCC(C1)N2Cc1ccccc1	2%	26%	71.5% (active)	4%	28%	-6.1%	15%	47%	62.5%	-69%	47%	37.5%	-2%	25%	34.9%	7%	24%	51.7%
c1ccc([As+](c2ccccc2)(c2ccccc2)c2cccc3ccccc23)cc1	88% (active)	99% (active)	99% (active)	90% (active)	99% (active)	99.1% (active)	93% (active)	100% (active)	98.7% (active)	86% (active)	99% (active)	99% (active)	90% (active)	99% (active)	98.8% (active)	88% (active)	99% (active)	98.8% (active)
COc1ccccc1/C=C/[N+](=O)[O-]	90% (active)	98% (active)	99.6% (active)	65%	99% (active)	99.7% (active)	87% (active)	99% (active)	99.2% (active)	62%	99% (active)	99.3% (active)	74% (active)	98% (active)	99.2% (active)	96% (active)	99% (active)	99% (active)
CC(=O)OCC12CCC(C)=CC1OC1C(O)C(OC(C)=O)C2(C)C12CO2 (centres undefined)	99% (active)	99% (active)	92.7% (active)	98% (active)	100% (active)	94.5% (active)	98% (active)	99% (active)	93.7% (active)	99% (active)	99% (active)	92.8% (active)	97% (active)	99% (active)	92.8% (active)	99% (active)	99% (active)	92.5% (active)
ClCc1ccncc1	38%	73% (active)	54.9%	26%	46%	47.2%	55%	69%	69.4%	38%	57%	51%	31%	73% (active)	58%	25%	66%	57.6%
CCC[CH2][Sn]1([CH2]CCC)[O]CCN2CCN(CC[O]1)CC2	-4%	12%	74.1% (active)	-4%	13%	94% (active)	-3%	9%	83.2% (active)	-5%	5%	41.6%	-2%	10%	53.1%	-6%	15%	85.7% (active)
CCC1(O)C(=O)OCc2c1cc1n(c2=O)Cc2cc3cc4c(cc3nc2-1)OCO4 (centres undefined)	97% (active)	92% (active)	86.6% (active)	98% (active)	96% (active)	86.3% (active)	97% (active)	96% (active)	85.2% (active)	90% (active)	91% (active)	73% (active)	92% (active)	89% (active)	90% (active)	93% (active)	79% (active)	92.7% (active)
C/C1=C\[C@H](C)C[C@H](C)OC(=O)C[C@H](c2ccc(O)cc2)NC(=O)[C@@H](Cc2c(Br)[nH]c3ccccc23)N(C)C(=O)[C@H](C)NC(=O)[C@@H](C)C1	67%	98% (active)	84.8% (active)	88% (active)	99% (active)	81.3% (active)	98% (active)	99% (active)	88.7% (active)	97% (active)	99% (active)	81.5% (active)	99% (active)	99% (active)	77.1% (active)	82% (active)	98% (active)	80% (active)
O=C(CBr)OCC(Br)CBr (centres undefined)	98% (active)	39%	99.2% (active)	99% (active)	50%	99% (active)	99% (active)	36%	99.3% (active)	97% (active)	-4%	98.8% (active)	99% (active)	83% (active)	99.3% (active)	99% (active)	49%	98.8% (active)
CCCC(C)(COC(N)=O)COC(=O)NC1CC1 (centres undefined)	-8%	0%	21.9%	-12%	0%	0.05%	-8%	0%	36.3%	-2%	-6%	37.1%						
O=C(CCCc1ccccc1)[O][Hg][c]1ccccc1	99% (active)	99% (active)	99.7% (active)	100% (active)	99% (active)	99.7% (active)	98% (active)	99% (active)	99.6% (active)	99% (active)	99% (active)	99.2% (active)	99% (active)	99% (active)	99.2% (active)			
O=C1OCC2CC3C4C=CC(C4)C3C12 (centres undefined)	40%	99% (active)	99.2% (active)	47%	100% (active)	99.5% (active)	69%	99% (active)	99.4% (active)	4%	99% (active)	99% (active)	20%	99% (active)	99.4% (active)			
CCSc1nc(=[N+]2CCCC2)ss1	33%	99% (active)	98.5% (active)	25%	100% (active)	97.5% (active)	36%	99% (active)	98.8% (active)	29%	100% (active)	81.7% (active)	17%	100% (active)	89.3% (active)	44%	99% (active)	97% (active)
C[N+](C)(C)CC1CCCC1=O (centres undefined)	18%	70% (active)	51.6%	16%	59%	21.3%	13%	58%	24.6%	11%	34%	19.2%	20%	70% (active)	8.15%	21%	77% (active)	22.6%
ClC1=C(Cl)C2(Cl)C(Cl)CC1(Cl)C2(Cl)Cl (centres undefined)	0%	-1%	62%	-5%	-1%	40.5%	-3%	-24%	68.5%	0%	-9%	70.2% (active)	0%	2%	1.4%			
[C-]#[O+].[Cl][Sn]([Cl])[Cl].[Cl][Sn]([Cl])[Cl].[Pt].c1ccncc1	-11%	97% (active)	56.2%	9%	95% (active)	54.8%	3%	98% (active)	75.3% (active)	3%	78% (active)	41.8%	-13%	47%	62.1%	-1%	98% (active)	70.5% (active)
O=C1C=CC(=O)C(Br)C1Br (centres undefined)	-20%	34%	26.1%	-8%	57%	35.3%	-7%	66%	46.3%	2%	10%	19.1%	-1%	52%	71.2% (active)	35%	57%	66.2%
CCN(CC)C(=S)[S-].CCN(CC)C(=S)[S-].O=C(O)CC([S-])C(=O)O.[Fe+3] (centres undefined)	4%	98% (active)	61.8%	9%	99% (active)	55.8%	35%	99% (active)	76.8% (active)	30%	98% (active)	43.8%	-1%	98% (active)	45.7%			
CC(=O)OC1CCC2C3CCC4C(F)C(=O)C(F)(F)CC4(C)C3CCC12C (centres undefined)	2%	78% (active)	49%	-12%	93% (active)	5.6%	-2%	91% (active)	63.5%	-3%	46%	63%	-1%	60%	8.95%			
